Assay results: PubChem BioAssay (Tox21)
Results filed as inconclusive are left out. Active and inactive are the calls of the source. Unless noted, the call rests on the fitted dose curve; in most records, active means well fitted curve in the direction sought with a large enough effect in the repeat runs; inconclusive means weak or mixed curves; inactive means no such curve, though single readings can be large; an effect the other way counts as inactive or inconclusive.

Columns and labels:
[1] = biological target: Nuclear receptor subfamily 1 group I member 3 (Homo sapiens) (UniProt Q14994); test: qHTS assay to identify small molecule agonists of the constitutive androstane receptor (CAR) signaling pathway (AID 1224839);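 further: HepG2 cells stably carrying human CAR and a CYP2B6 luciferase reporter; series mostly up to about 92 µM; nearly all actives have a fitted effect of over 15% in size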
Method in brief: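 HepG2-CYP2B6-hCAR cells, 2500/well, 4 h pre-incubation; compounds 15 conc.; PK11195 0.75 uM final; 24 h, 37 C/5% CO2; ONE-Glo luciferase read.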

[2] = qHTS assay to identify small molecule antagonists of the estrogen related receptor signaling pathway with the pleiotropic PPARgamma coactivator (PGC) from Tox21 10K library - cell viability counter screen (AID 1224840; active means well fitted cell-killing curve with a large enough effect in the repeat runs, not every such curve was filed as active; further: nearly all actives have a fitted effect of over 40% in size)
Method in brief: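 Multiplexed viability counter screen in the PGC/ERR cell line: cells treated with DMSO-dissolved compounds for 17.5 hours at 37 C, then viability measured as CellTiter-Fluor fluorescence.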

[3] = qHTS assay to identify small molecule agonists of the estrogen related receptor signaling pathway with the pleiotropic PPARgamma coactivator (PGC) from Tox21 10K library (AID 1224842); further: nearly all actives have a fitted effect of over 15% in size
Method in brief: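 PGC/ERR reporter cells (NTP line) were seeded 2,000 per well, rested 6 h at 37 C/5% CO2, then pin-dosed with compounds in DMSO for 18 h at 37 C; luciferase read by One-Glo luminescence after 30 min at room temperature.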

[4] = biological target: Thyrotropin receptor (Homo sapiens) (UniProt P16473); test: qHTS assay to identify small molecule agonists of the thyroid stimulating hormone receptor (TSHR) signaling pathway (AID 1224843; calls by dose curve; further: nearly all actives have a fitted effect of over 45% in size)
Method in brief: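 Compounds are titrated over 15 concentrations, in triplicate, onto TSHR-HEK293 cells seeded at 800/well. Plates sit 30 min at room temperature before cAMP-d2 and anti-cAMP cryptate are added; signal is read after a further hour.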

[5] = qHTS assay to identify small molecule agonists of the hypoxia (HIF-1) signaling pathway - cell viability counter screen (AID 1224844; calls by dose curve; further: nearly all actives have a fitted effect of over 50% in size)
Method in brief: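 Cytotoxicity was measured in parallel with the HRE-driven beta-lactamase readout: after 17 hrs of compound exposure at 37C, HRE-bla ME-180 cells received CellTiter-Glo and luminescence was recorded 30 min later.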

[6] = qHTS assay to identify small molecule agonists of H2AX (AID 1224845; active means well fitted activation curve with a large enough effect in the signal ratio in the repeat runs, not every such curve was filed as active; the % refers to the signal ratio)
Method in brief: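 Wild-type CHO-K1 cells plated overnight, then exposed 3 hr at 37C to compounds at 15 concentrations (0.76% DMSO). Lysed, then HTRF anti-pH2AX(S139)-cryptate/anti-H2AX-d2 detection after 24 hr at room temperature; emissions 665 and 620 nm.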

[7] = qHTS assay to identify small molecule agonists of H2AX - cell viability counter screen (AID 1224847; calls by dose curve; further: top concentration of the series differs between compounds; nearly all actives have a fitted effect of over 30% in size)
Method in brief: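 Cells plated first: CHO-K1, 1000 per well in 10% FBS medium, incubated overnight at 37C. Then 15-point compound titration added (final DMSO 0.76%) for 3 hr. Finally CellTiter-Glo added and luminescence read.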

[8] = qHTS assay to identify small molecule antagonists of the estrogen related receptor (ERR) signaling pathway from Tox21 library (AID 1224848); further: nearly all actives have a fitted effect of over 50% in size
Method in brief: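 First, 2,000 ERR cells per well were plated and held 6 h at 37 C/5% CO2. Next, compounds in DMSO were pinned in and left 18 h at 37 C. Finally, ONE-Glo was added and luminescence read after 30 min at room temperature.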

[9] = qHTS assay to identify small molecule agonists of the estrogen related receptor (ERR) signaling pathway from Tox21 library (AID 1224849; calls by dose curve; further: nearly all actives have a fitted effect of over 15% in size)
Method in brief: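 Cells carrying the ERR reporter were plated and allowed to settle for 6 h, exposed to library compounds for 18 h at 37 C, then lysed with ONE-Glo and luminescence measured.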

[10] = qHTS RealTime-Glo MT Cell Viability Assay in HepG2 cells - 24 hour (AID 1224867); further: nearly all actives have a fitted effect of over 50% in size
Method in brief: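 HepG2 cells (600/well) were dispensed with RealTime-Glo reagents, incubated 5 h at 37 °C, then treated with compounds in DMSO for up to 40 h. Nonlytic NanoLuc luminescence reflecting viable cells was read at each stated time point.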

[11] = qHTS RealTime-Glo MT Cell Viability Assay in HEK293 cells - 32 hour (AID 1224868); further: top concentration of the series differs between compounds; nearly all actives have a fitted effect of over 50% in size
Method in brief: (§1)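 HEK293 cells seeded with NanoLuc/prosubstrate reagent, rested 5 h at 37 C, then dosed and kept at 37 C up to 40 h. Nonlytic real-time luminescence from viable cells read at 0, 8, 16, 24, 32 and 40 h.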

[12] = A CellTox Green Cytotoxicity Assay to monitor cytotoxicity in HEK293 cells - 0 hour (AID 1224869); further: nearly all actives have a fitted effect of over 50% in size
Method in brief: (§2)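 Cells (HEK293, 600/well) and dye reagent are dispensed together. After 5 h at 37 C, 23 nL compound is pinned in. Plates stay at 37 C for 40 h with fluorescence read at 0h, 8h, 16h, 24h, 32h and 40h.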

[13] = qHTS RealTime-Glo MT Cell Viability Assay in HepG2 cells - 40 hour (AID 1224870); further: nearly all actives have a fitted effect of over 50% in size
Method in brief: (§3)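 HepG2 cells mixed with RealTime-Glo MT reagents (NanoLuc plus cell-permeant prosubstrate) were seeded at 600 cells/well, incubated 5 h at 37 C/5% CO2, then pinned with compounds in DMSO; nonlytic luminescence tracked viability during 40 h treatment.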

[14] = A CellTox Green Cytotoxicity Assay to monitor cytotoxicity in HEK293 cells - 40 hour (AID 1224871); further: nearly all actives have a fitted effect of over 45% in size
Method in brief: as §2

[15] = qHTS RealTime-Glo MT Cell Viability Assay in HEK293 cells - 16 hour (AID 1224872)
Method in brief: as §1

[16] = qHTS RealTime-Glo MT Cell Viability Assay in HepG2 cells - 8 hour (AID 1224873); further: nearly all actives have a fitted effect of over 55% in size
Method in brief: as §3

[17] = qHTS RealTime-Glo MT Cell Viability Assay in HEK293 cells - 40 hour (AID 1224874); details: RealTime-Glo luminescence; max response: stronger effect = lower value; further: nearly all actives have a fitted effect of over 50% in size
Method in brief: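 Real-time viability in HEK293: signal arises when living cells convert a prosubstrate for NanoLuc in the medium, so luminescence tracks viable cell number. Compound (23 nL, DMSO) added 5 h post-seeding; kinetic reads at 0–40 h, 37 C.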

[18] = qHTS assay to identify small molecule agonists of the hypoxia (HIF-1) signaling pathway (AID 1224846; active means well fitted activation curve with a large enough effect in the signal ratio in the repeat runs, not every such curve was filed as active; the % refers to the signal ratio)
Method in brief: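 Compounds from the Tox21 10K library, dissolved in DMSO, are tested for induction of a hypoxia response element–controlled beta-lactamase reporter in ME-180 cells. Exposure lasts 17 hrs at 37C after a 5 hr settling period, followed by CCF4-AM FRET substrate.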

[19] = A CellTox Green Cytotoxicity Assay to monitor cytotoxicity in HEK293 cells - 24 hour (AID 1224875); further: series mostly up to about 77 µM; nearly all actives have a fitted effect of over 45% in size
Method in brief: as §2

[20] = qHTS assay to identify small molecule antagonists of the estrogen related receptor signaling pathway with the pleiotropic PPARgamma coactivator (PGC) from Tox21 10K library (AID 1224841; call rule not given here)
Method in brief: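 Steps: plate 2,000 PGC/ERR cells per well; incubate 6 h at 37 C with 5% CO2; transfer compounds from DMSO stocks by pin tool; incubate 18 h at 37 C; add One-Glo; measure luminescence 30 min later.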
On the % scale 0 is the no-effect control and ±100 the full control effect.

Sequence of Thyrotropin receptor (Homo sapiens) (P16473 whole entry, looked up): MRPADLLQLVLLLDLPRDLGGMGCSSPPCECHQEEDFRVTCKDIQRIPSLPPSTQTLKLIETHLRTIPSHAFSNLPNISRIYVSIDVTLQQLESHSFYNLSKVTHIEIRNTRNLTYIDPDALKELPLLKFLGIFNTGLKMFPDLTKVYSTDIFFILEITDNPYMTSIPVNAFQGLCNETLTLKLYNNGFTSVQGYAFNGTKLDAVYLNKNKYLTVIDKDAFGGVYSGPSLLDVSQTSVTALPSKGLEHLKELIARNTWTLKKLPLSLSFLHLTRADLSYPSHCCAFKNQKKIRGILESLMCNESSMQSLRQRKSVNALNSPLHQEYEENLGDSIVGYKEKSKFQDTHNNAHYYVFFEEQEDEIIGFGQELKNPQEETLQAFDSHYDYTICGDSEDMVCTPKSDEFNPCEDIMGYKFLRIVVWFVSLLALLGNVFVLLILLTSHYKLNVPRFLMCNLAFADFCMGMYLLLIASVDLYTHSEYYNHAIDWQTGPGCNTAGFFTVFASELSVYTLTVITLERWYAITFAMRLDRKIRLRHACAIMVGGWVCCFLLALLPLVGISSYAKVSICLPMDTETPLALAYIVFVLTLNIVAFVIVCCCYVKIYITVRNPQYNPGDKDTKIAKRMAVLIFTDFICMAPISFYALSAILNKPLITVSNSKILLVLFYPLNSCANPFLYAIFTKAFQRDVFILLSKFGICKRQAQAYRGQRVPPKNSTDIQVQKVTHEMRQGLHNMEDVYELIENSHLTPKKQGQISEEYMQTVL
Sequence of Nuclear receptor subfamily 1 group I member 3 (Homo sapiens) (Q14994 whole entry, looked up): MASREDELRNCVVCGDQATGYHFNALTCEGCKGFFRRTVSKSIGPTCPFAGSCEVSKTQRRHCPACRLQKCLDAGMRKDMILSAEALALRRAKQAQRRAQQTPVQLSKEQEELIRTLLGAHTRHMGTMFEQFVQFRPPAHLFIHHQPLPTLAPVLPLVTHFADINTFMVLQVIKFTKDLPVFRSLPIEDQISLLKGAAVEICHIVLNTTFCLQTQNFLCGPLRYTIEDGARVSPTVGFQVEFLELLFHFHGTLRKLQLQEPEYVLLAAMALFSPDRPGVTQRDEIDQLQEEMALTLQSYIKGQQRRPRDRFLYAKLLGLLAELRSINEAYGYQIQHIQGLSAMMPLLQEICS

C=C(C)C(=O)OC
inactive: Potency [1] | outcome [2] | outcome [3] | outcome [4] | outcome [5] | outcome [6] | Potency [7] | Potency [8] | outcome [9] | outcome [10] | Potency [11] | Potency [12] | outcome [13] | Potency [14] | Potency [15] | outcome [16] | max response [17] -13.6%

O=S(=O)(O)SSS(=O)(=O)O
inactive: Potency [1] | outcome [2] | outcome [4] | outcome [5] | outcome [6] | outcome [18] | Potency [7] | outcome [10] | Potency [11] | Potency [12] | outcome [13] | Potency [14] | Potency [15] | outcome [16] | max response [17] 4.41% | Potency [19]

CCCCC(CC)COC(=O)c1ccccc1 (stereo unspecified)
inactive: Potency [1] | outcome [2] | outcome [5] | outcome [6] | outcome [18] | Potency [7] | outcome [10] | Potency [11] | Potency [12] | outcome [13] | Potency [14] | Potency [15] | outcome [16] | max response [17] 3.3% | Potency [19]

Cc1cccc(C(=O)O)c1[N+](=O)[O-]
inactive: Potency [1] | outcome [2] | outcome [4] | outcome [5] | outcome [6] | outcome [18] | Potency [7] | outcome [10] | Potency [11] | Potency [12] | Potency [14] | Potency [15] | outcome [16] | max response [17] 0.185%

CC(C)C(=O)Nc1cccc(C(F)(F)F)c1
inactive: Potency [1] | outcome [2] | Potency [20] | outcome [3] | outcome [5] | outcome [6] | outcome [18] | Potency [7] | Potency [8] | outcome [9] | outcome [10] | Potency [11] | Potency [12] | outcome [13] | Potency [14] | Potency [15] | outcome [16] | max response [17] -2.33% | Potency [19]

C1=C\CC/C=C\CC/1
inactive: Potency [1] | outcome [2] | outcome [5] | outcome [6] | outcome [18] | Potency [7] | outcome [10] | Potency [11] | Potency [12] | outcome [13] | Potency [14] | Potency [15] | outcome [16] | max response [17] 16.6% | Potency [19]

Nc1ccc(S(=O)(=O)Nc2ccccn2)cc1
inactive: Potency [1] | outcome [2] | outcome [4] | outcome [5] | outcome [6] | Potency [7] | outcome [10] | Potency [11] | Potency [12] | outcome [13] | Potency [14] | Potency [15] | outcome [16] | max response [17] -4.15% | Potency [19]

Nc1c(NC/C=C\COc2cc(CN3CCCCC3)ccn2)c(=O)c1=O
inactive: activation [1] 4% [at 19 µM] | viability change, negative = cytotoxic [2] 8.26% [at 19 µM] | activation [4] 2.1% [at 19 µM] | activity change, negative = cytotoxicity [5] 1.18% [at 15.8 µM] | activation (H2AX phosphorylation) [6] -1.81% [at 31.6 µM] | activation [18] 0.659% [at 15.8 µM] | activity change, negative = cytotoxicity [7] 2.48% [at 31.6 µM] | activity change, negative = cytotoxicity [10] 1.59% [at 15.8 µM] | activity change, negative = cytotoxic [11] 2.38% [at 15.8 µM] | cytotoxicity [12] -1.89% [at 15.8 µM] | activity change, negative = cytotoxic [13] 1.19% [at 15.8 µM] | cytotoxicity increase [14] 6.78% [at 15.8 µM] | activity change, negative = cytotoxicity [15] 2.61% [at 15.8 µM] | viability change, negative = cytotoxic [16] 6.05% [at 15.8 µM] | max response [17] -0.39%
